CYP2C9 inh – blockers of cytochrome P450 2C9 activity – biochemical, luminescence, ADME assay, primary screen. P11712. CYP2C9 Supersomes, luciferin-H conversion. inhibition, % at 5 µM. 96,000 tested, 20% active;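 active = blocking of liver enzyme CYP2C9 beyond about 50% at 5 µM, limit read from the data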
CYP2C9 activ – human CYP2C9 activators, primary screen, biochemical, luminescence | activation factor at 5 µM | AID 1024, 2008 | recombinant CYP2C9, luciferin-H conversion; stronger effect = higher value; factor 1 = untreated enzyme, 0 = blocked | 96,000 tested, 1.4% active;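 active = activation factor of 2 or more for CYP2C9 at a 5 µM dose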
Measles CPE – compounds protecting cells from measles virus cytopathic effect, primary screen, measles RdRp inhibitor project, single point, MLSMR library, absorbance; Measles virus-infected cells, CPE protection; protection (pct of control), % at 4 µM; 140,000 tested, 1.5% active; AID 841, 2007; in the data active = protection mostly above about 24%, no sharp cut-off; inactive = mostly below about 26%
CYP2C19 inh – blockers of cytochrome P450 2C19 activity – biochemical, luminescence, ADME assay, primary screen; P33261; inhibition, % at 5 µM; 96,000 tested, 21% active; CYP2C19 Supersomes, luciferin-H EGE luminescence, 30 min;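 active = CYP2C19 inhibition above a set limit at 5 µM in the primary screen, cut at about 50% in these data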
Target sequence (P33261 whole entry, looked up): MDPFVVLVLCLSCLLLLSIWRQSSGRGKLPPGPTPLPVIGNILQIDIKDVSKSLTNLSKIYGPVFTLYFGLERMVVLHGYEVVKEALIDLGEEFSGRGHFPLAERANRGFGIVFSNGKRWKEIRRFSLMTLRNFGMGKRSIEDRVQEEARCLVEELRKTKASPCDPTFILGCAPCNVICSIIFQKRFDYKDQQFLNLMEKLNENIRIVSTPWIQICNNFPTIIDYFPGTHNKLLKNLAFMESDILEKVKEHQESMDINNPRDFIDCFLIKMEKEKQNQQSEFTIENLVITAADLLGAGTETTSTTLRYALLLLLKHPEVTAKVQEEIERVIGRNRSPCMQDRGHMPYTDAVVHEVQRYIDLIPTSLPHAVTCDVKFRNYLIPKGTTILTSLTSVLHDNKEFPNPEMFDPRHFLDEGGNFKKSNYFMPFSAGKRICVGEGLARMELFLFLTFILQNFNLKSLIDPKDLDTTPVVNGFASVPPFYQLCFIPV
CYP2C19 activ – human CYP2C19 activators, primary screen, biochemical, luminescence | Cytochrome P450 2C19 (Homo sapiens), P33261 | recombinant CYP2C19, luciferin-H EGE luminescence; stronger effect = higher value; 0 = fully inhibited enzyme, 1 = untreated enzyme | activation factor at 5 µM | 96,000 tested, under 10 active;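 active = activation factor of at least 2 at 5 µM in the primary screen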
Each line names hits and unclear results; the compound was inactive in the other large screens; ! = a repeat was not active. In the library only some 22% were active in any assay of this set; here they are far more common.

Cc1c(C(=O)NCc2ccccc2)oc2ccc(S(=O)(=O)N3CCC4(CC3)OCCO4)cc12	CYP2C9 inh 55
Cc1onc(-c2ccccc2)c1C(=O)Nc1nc(-c2ccc(F)c(F)c2)cs1	CYP2C9 inh 68, CYP2C19 inh 79
COc1ccc(NC(=O)CCc2ccccc2)cc1NC(=O)c1ccco1	CYP2C9 inh 66, CYP2C19 inh 62
O=C(COC(=O)c1cccnc1Cl)c1cccc(Cl)c1	CYP2C19 inh 56.2
Cc1ccc(-c2nnc3ccc(SCC(=O)N4CCCc5ccccc54)nn23)cc1	none (no result: CYP2C9 inh, CYP2C9 activ, CYP2C19 inh, CYP2C19 activ)
O=C(CCCn1c(=S)[nH]c2cc3c(cc2c1=O)OCO3)N1CCN(c2ccccn2)CC1	none
CCC(Sc1nnc2c3ccccc3n(CC)c2n1)C(=O)Nc1sc2c(c1C#N)CCCC2 (centres undefined)	CYP2C9 inh 51.9
COc1nc(C)nc2c1ccc1ccccc12	none (no result: CYP2C9 inh, CYP2C9 activ, CYP2C19 inh, CYP2C19 activ)
O=C(Nn1cnnc1)C(c1ccccc1)c1ccccc1	none
c1ccc(-n2nnnc2SCc2cccc(CSc3nnnn3-c3ccccc3)n2)cc1	none (no result: CYP2C9 inh, CYP2C9 activ, CYP2C19 inh, CYP2C19 activ)
Cc1cccc(NC(=O)C2=C(O)c3ccccc3N(C)S2(=O)=O)c1	none
O=S1(=O)CC(N2CCCCC2)C(N2CCCCC2)C1 (centres undefined)	none
O=C(CN1C(=O)CC(c2ccco2)Sc2ccccc21)Nc1ccccc1F (centres undefined)	none (no result: CYP2C9 inh, CYP2C9 activ, CYP2C19 inh, CYP2C19 activ)
O=C(Cn1nnc(-c2ccccc2)n1)NCc1ccco1	CYP2C19 inh 61
CC(=O)N1CCC(N(C(=O)Nc2ccc(F)cc2)C2CCCC2)CC1	none
CCc1cc([N+](=O)[O-])cc(CC)c1N	CYP2C19 inh 55
CCOC(=O)c1c(C)[nH]c(C(=O)COC(=O)CCS(=O)(=O)c2ccc(C)cc2)c1C	none (no result: CYP2C9 inh, CYP2C9 activ, CYP2C19 inh, CYP2C19 activ)
O=C(O)CSc1ncnc2c1oc1ccccc12	Measles CPE 27.3
CN(c1ccccc1)S(=O)(=O)c1ccc(NC(=O)c2ccccc2)cc1	none (no result: CYP2C9 inh, CYP2C9 activ, CYP2C19 inh, CYP2C19 activ)
CCCOc1ccc(N2CC(C(=O)Nc3ncccc3C)CC2=O)cc1 (centres undefined)	CYP2C9 inh 69.1
CCCCC(=O)NC(c1ccco1)c1c(O)ccc2ccccc12 (centres undefined)	CYP2C9 inh 70.2
CCN(c1nc(C)cc(OC)n1)S(=O)(=O)c1ccccc1	CYP2C19 inh 76
COc1ccc2[nH]c3c(=O)n(CCCCC(=O)N4CCCC4)c(=S)[nH]c3c2c1	CYP2C9 inh 59.9
CCCCOc1cccc(-c2nnc(N)s2)c1	none
COc1ccc(C)cc1NC(=O)C(Sc1nnc(Nc2cc(C)ccc2OC)s1)c1ccccc1 (centres undefined)	none (no result: CYP2C9 inh, CYP2C9 activ, CYP2C19 inh, CYP2C19 activ)
COc1cc(OC)cc(C(=O)Nn2c(C)nc3ccccc3c2=O)c1	CYP2C9 inh 53
CCOc1cccc(C(=O)NC(=S)Nc2cccc(NC(=O)c3ccccc3Cl)c2)c1	none (no result: CYP2C9 inh, CYP2C9 activ, CYP2C19 inh, CYP2C19 activ)
CS(=O)(=O)N1CCC(C(=O)Nc2ccccc2)CC1	none
Cc1csc(NC(=O)CCSCCc2ccccn2)n1	CYP2C19 inh 61
CC(C)(C)c1cc(CNC2CS(=O)(=O)C[C@@H]2O)cc(C(C)(C)C)c1O (some centres undefined)	none
COc1cc(C(c2c(C)[nH][nH]c2=O)c2c(C)[nH][nH]c2=O)ccc1OS(=O)(=O)c1ccc(C)cc1	CYP2C9 inh 66, CYP2C19 inh 85
CCOC(Cn1c(-c2ccc(OC)cc2)nc2ccccc21)OCC	CYP2C9 inh 86
COc1ccc(C(=O)NCCC2=CCCCC2)cc1OC	CYP2C19 inh 66
Cc1cccc(-c2nsc(SCC(=O)Nc3cc(C)on3)n2)c1	none
COC(=O)Cc1ccc(NC(=S)NN2CCOCC2)cc1	none (no result: CYP2C9 inh, CYP2C9 activ, CYP2C19 inh, CYP2C19 activ)
Cc1nn2c(COc3ccc(NC(=O)c4ccccc4Cl)cc3)nnc2c2ccccc12	none (no result: CYP2C9 inh, CYP2C9 activ, CYP2C19 inh, CYP2C19 activ)
CCC1Sc2ccccc2N(CC(=O)NCc2ccccc2OC)C1=O (centres undefined)	none
COc1ccc(C2Nc3ccccc3C(=O)N2c2ccccc2)cc1CSc1ccccn1 (centres undefined)	none (no result: CYP2C9 inh, CYP2C9 activ, CYP2C19 inh, CYP2C19 activ)
CC(C)c1ccc(NC(=O)c2ccc(Br)o2)cc1	none (no result: CYP2C9 inh, CYP2C9 activ, CYP2C19 inh, CYP2C19 activ)
Cc1cc(-c2ccccc2)n(-c2cc(N/N=C/c3ccccc3O)ncn2)n1	none (no result: CYP2C9 inh, CYP2C9 activ, CYP2C19 inh, CYP2C19 activ)
COC(=O)CN(c1ccc(C)cc1)S(=O)(=O)c1ccc2c(c1)n(C)c(=O)c(=O)n2C	none
CCn1c(=O)cc(SCC(=O)N2CCN(c3ccccc3OC)CC2)c2ccccc21	CYP2C9 activ 2.3
Cc1csc(N(C(=O)c2cccc(S(=O)(=O)N3CCCC3)c2)c2ccccc2)n1	none
O=S(=O)(c1ccc(Cl)cc1)n1ccc(-c2cccc(OCc3c(F)cccc3Cl)c2)n1	CYP2C9 inh 60
CC(Oc1ccc(Cl)cc1)C(=O)NNC(=S)NC(=O)c1ccco1 (centres undefined)	none (no result: CYP2C9 inh, CYP2C9 activ, CYP2C19 inh, CYP2C19 activ)
Cc1ccc(C)c2[nH]c(=O)c(CCNC(=O)C(C)C)cc12	none (no result: Measles CPE)
Cc1nn(-c2ccccc2)c2sc(C(=O)N(CC(=O)NC3CCCC3)Cc3ccco3)cc12	CYP2C9 inh 70, CYP2C19 inh 72
CCOC(=O)c1c(NC(=O)CSc2nnc(Cc3ccccc3)o2)sc(C)c1C	none (no result: CYP2C9 inh, CYP2C9 activ, CYP2C19 inh, CYP2C19 activ)
Cc1csc(SCC(=O)Nc2ncc(Cl)c(C)c2Cl)n1	none
CN(C)c1ccc(NC(=O)CSc2nc3ccccc3c(=O)n2C2CCCCC2)cc1	CYP2C9 inh 69
CCC(NC(=S)NCc1ccccc1)C(=O)O (centres undefined)	CYP2C19 inh 54.5
COc1ccc(C2C=C(c3ccccc3)Nc3nc(NC(C)=O)nn32)cc1 (centres undefined)	none
COc1cc(C(=O)Oc2cccc(Nc3ncnc4ccccc34)c2)cc(OC)c1OC	CYP2C9 inh 63
Cc1ccc(-n2c(C)cc(C)c(C#N)c2=O)cc1Cl	none
Cc1cc(C)n(-c2nc(NCCC(C)C)c3c4c(sc3n2)COC(C)(C)C4)n1	none
CCC1(C)Cc2c(sc3nc(NN)n(C)c(=O)c23)CO1 (centres undefined)	CYP2C9 inh 94, CYP2C19 inh 99
CCCCNS(=O)(=O)c1ccc(NS(=O)(=O)c2c(C)cc(C)cc2C)cc1	CYP2C9 inh 98, CYP2C19 inh 85
Cc1cc(C(=O)Nc2ccccc2)c(C)o1	CYP2C19 inh 61
Cn1c(NCc2cccc(Br)c2)nc2ccccc21	CYP2C19 inh 54
N#C/C(=N\O)c1nc(-c2ccccc2)cs1	CYP2C9 inh 62.5!
COc1ccc(C)cc1NC(=O)c1nnn(Cc2cc(C)ccc2C)c1N	CYP2C9 activ 2.4
O=C(c1cccc(Cl)c1)N1CCN(C(=O)c2ccco2)CC1	none
COC(=O)/C(=C(/F)Sc1cc(C)c(O)c(C)c1)C(F)(F)F	CYP2C9 inh 94.1, CYP2C19 inh 81.7
O=C(OCC(=O)N1N=C(c2ccc(Cl)cc2)CC1c1ccco1)c1ccccc1O (centres undefined)	CYP2C9 inh 88
CC(C)Cn1c(SC(C)C(=O)Nc2ccc3c(c2)OCCO3)nc2ccccc2c1=O (centres undefined)	CYP2C9 inh 93.2, CYP2C19 inh 82.8
CCOc1ccc(NC(=O)C2CCCCN2S(=O)(=O)c2ccccc2)cc1 (centres undefined)	CYP2C19 inh 75.1

Screens deposited in PubChem BioAssay by several laboratories.
